Assay outcomes: PubChem, Broad Institute
Only some compounds are listed: those with a hit (about 3.1% of all), similar ones and a draw of the others.
miR-122 sensor: miR-122 inhibition in Huh7 cells; Huh7 miR-122 Renilla luciferase sensor, 48 h; neutral wells = 0, positive control = 100; activation (reporter increase), % at 12.5 µM; 0.3% of 340,000 active; AID 602342;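 active = mean replicate activation score at least 90 and every replicate individually at or above 90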;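 note: higher luciferase means less miR-122 activity so hits act as miR-122 inhibitors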
EWS-Fli inh: EWS/Fli transcriptional activity inhibition; A673 NR0B1-luciferase reporter, viability-normalised; inhibition, % at 12.6 µM; 0.67% of 350,000 active; AID 651661;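 active = mean inhibition of at least 50% after viability correction, with every replicate also passing that limit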;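 note: firefly luciferase signal divided by Alamar Blue viability fluorescence both relative to DMSO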
PAX8 reporter: PAX8 transcriptional activity inhibition. RMG-I TPO-luciferase reporter, SteadyGlo, 24 h. inhibition, % at 12.6 µM. 1.2% of 360,000 active. AID 652154;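 active = mean replicate inhibition at least 60% with every replicate also reaching 60%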;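 note: luciferase light reporting Pax8 driven TPO promoter activity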
C2C12 statin: suppression of simvastatin myotoxicity; C2C12 myotubes + simvastatin, ATP luminescence, 48 h; scaled: DMSO 0, geranylgeraniol control 100; rescue of ATP level, % at 7.49 µM; 0.78% of 330,000 active; AID 602340;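 active = mean ATP rescue above about 67%, or every replicate alone reaching that limit, limit read from the data, passing the limit was not always enough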;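 note: myotubes were challenged with 10 µM simvastatin during compound exposure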
HIV Env fusion: blocks HIV Env-driven cell-cell fusion | AID 651610 | HeLa-JRFL Env/CEM21 cell fusion, luciferase | 1.1% of 360,000 active | inhibition, % at 12.3 µM;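 active = mean replicate inhibition score of at least 50 and every replicate individually at or above 50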
INS-1E GSIS act: primary screen for activators of insulin secretion dependent on glucose, INS-1E cells, GLuc reporter luminescence | INS-1E GLuc reporter insulin secretion, 2-3 h | activation, % at 16.6 µM | 0.61% of 370,000 active;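 active = lowest replicate activation of at least 40%, so every replicate reaches that level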
Each line names hits and unclear results; the compound was inactive in the other large screens.

COc1ccc2c(c1OC)C(=O)OC2C1c2cc3c(cc2CCN1C)OCO3 (stereo unspecified)	none (no result: INS-1E GSIS act)
O=C1NCN(c2ccccc2)C12CCN(C(c1cccc3ccccc13)c1nnnn1Cc1ccccc1)CC2 (stereo unspecified)	none
CC(=O)O[C@@H]1CC[C@]2(C)C3CC[C@@]4(C)C(C[C@@H](O)[C@@H]4O)C3[C@@H](OC(C)=O)C[C@H]2C1 (stereo partly specified)	none (no result: PAX8 reporter, C2C12 statin, INS-1E GSIS act)
CN1CCN(C(=O)CN=[N+]=[N-])CC1	none (no result: miR-122 sensor, C2C12 statin, INS-1E GSIS act)
CCC1CN1P(=O)(N1CCCC1)N1CC1CC (stereo unspecified)	HIV Env fusion 59.4
C[C@H]1O[C@@H](OC2CC[C@]3(C=O)[C@H]4CC[C@]5(C)[C@@H](C6=CC(=O)OC6)CC[C@]5(O)[C@@H]4CC[C@]3(O)C2)CC2OC(C)(C)OC21 (stereo partly specified)	EWS-Fli inh 71, PAX8 reporter 108, HIV Env fusion 82 (no result: miR-122 sensor, C2C12 statin)
O=[N+]([O-])c1ccc(N2CCOCC2)c2c1no[n+]2[O-]	PAX8 reporter 98 (no result: INS-1E GSIS act)
COC(=O)[C@H]1[C@H](CO)[C@H]2Cn3c(ccc(C4=CCCCC4)c3=O)[C@@H]1N2C(=O)CC1CC1	none (no result: HIV Env fusion)
COC(=O)C[C@H]1CC[C@@H]2NC[C@H](O)COC[C@H]2O1	none
Cc1ccccc1-n1c(/C=C/c2ccccn2)nc2ccccc2c1=O	none
CCN(CC)C(=O)c1ccc2c(c1)C1C=CCC1C(C(=O)O)N2 (stereo unspecified)	C2C12 statin 125
C=CC1CN2CCC1C[C@@H]2CO (stereo partly specified)	none (no result: miR-122 sensor, C2C12 statin, INS-1E GSIS act)
O=c1[nH]c2ccccc2n1C1CCN(Cc2ccc(-c3[nH]c4cc5ncnc5cc4nc3-c3ccccc3)cc2)CC1	PAX8 reporter 72.1 (no result: miR-122 sensor, C2C12 statin)
COC(=O)[C@@H]1[C@@H](CO)[C@@H]2Cn3c(ccc(-c4ccncc4)c3=O)[C@H]1N2CCc1ccccc1	none (no result: miR-122 sensor, PAX8 reporter, HIV Env fusion)
O=C(CSC1c2ccccc2-c2ccccc21)N/N=C/c1ccccc1O	HIV Env fusion 61 (no result: miR-122 sensor, EWS-Fli inh, PAX8 reporter, INS-1E GSIS act)
COc1cccc(C(c2nnnn2Cc2ccccc2)N2CCC(n3c(=O)[nH]c4ccccc43)CC2)c1OC (stereo unspecified)	PAX8 reporter 90.6
CS(=O)(=O)N1CC2NC(C1)C2c1ccc(Br)cc1 (stereo unspecified)	none (no result: miR-122 sensor, EWS-Fli inh, PAX8 reporter, C2C12 statin, HIV Env fusion)
Cc1cccc(-n2c(O)c(/C=C3/C(c4ccccc4)=Nc4ccccc43)c(=O)[nH]c2=O)c1	HIV Env fusion 91.7
O=c1[nH]c2ccccc2n1C1CCN(C(c2cc3ccccc3o2)c2nnnn2Cc2ccccc2)CC1 (stereo unspecified)	PAX8 reporter 108.1
O=[N+]([O-])c1ccc(N2CCOCC2)c2cccnc12	INS-1E GSIS act 75 (no result: miR-122 sensor, C2C12 statin)
Cc1cccc(C)c1-n1nnnc1C(c1cc2ccccc2o1)N1CCC(n2c(=O)[nH]c3ccccc32)CC1 (stereo unspecified)	none
CC1=C(O)C(=O)C=C2C1=CC=C1C2(C)CCC2(C)C3CC(C)(C(=O)O)CCC3(C)CCC12C (stereo unspecified)	EWS-Fli inh 65, PAX8 reporter 119 (no result: INS-1E GSIS act)
O=C1CN=C(c2ccccc2)c2ccccc2N1Cc1ccc(C(F)(F)F)cc1	HIV Env fusion 76.1 (no result: EWS-Fli inh, PAX8 reporter)
COc1cc(C2c3cc4c(cc3CC3COC(=O)C32)OCO4)cc(OC)c1O (stereo unspecified)	PAX8 reporter 74.9 (no result: miR-122 sensor, C2C12 statin)
C/C=C(\C)C(=O)N[C@@H](c1ccccc1)[C@@H](O)C(=O)O[C@H]1C[C@@]2(O)[C@@H](OC(=O)c3ccccc3)C3[C@](C)(C(=O)[C@H](OC(C)=O)C(=C1C)C2(C)C)[C@H](O)C[C@H]1OC[C@@]31OC(C)=O (stereo partly specified)	EWS-Fli inh 57.7 (no result: PAX8 reporter, HIV Env fusion, INS-1E GSIS act)
